Inconclusive results are not listed. Activity calls are given as the source filed them. Unless noted, no cut-off is given here; in the data, nearly all actives have AC50 up to about 26 µM.
Columns and labels:
[1] = growth inhibition of DIPG glioma cells, dose response, cell-based, SU-DIPG-XVII, MIPE5.0, CellTiter-Glo, qHTS (AID 1347060); conditions: SU-DIPG-XVII viability, CellTiter-Glo ATP luminescence;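 for AC50: cells exposed to compound for 48 hours before viability readout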
[2] = growth inhibition of DIPG glioma cells, dose response, cell-based, JHH-DIPG-1, MIPE4.0, CellTiter-Glo, qHTS (AID 1347062; cut-off not given, nearly all actives have AC50 up to about 27 µM;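 for AC50: cells exposed to compound for two days before readout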); conditions: JHH-DIPG-1 viability, CellTiter-Glo ATP luminescence
[3] = growth inhibition of DIPG glioma cells, dose response, cell-based, SU-DIPG-IV, MIPE4.0, CellTiter-Glo, qHTS (AID 1347063; cut-off not given, nearly all actives have AC50 up to about 30 µM;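 note: compound exposure lasted 48 hours before the viability readout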); conditions: SU-DIPG-IV viability, CellTiter-Glo ATP luminescence
[4] = growth inhibition of DIPG glioma cells, dose response, cell-based, SU-DIPG-XIII, MIPE5.0, CellTiter-Glo, qHTS (AID 1347064; cut-off not given, nearly all actives have AC50 up to about 23 µM;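 for AC50: cells exposed to compound for 48 hours before the viability read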); conditions: SU-DIPG-XIII viability, CellTiter-Glo ATP luminescence
[5] = viability loss in pontine glioma line – cell-based, SU-DIPG-XXV, MIPE5.0, CellTiter-Glo, qHTS, dose response (AID 1347065); conditions: CellTiter-Glo ATP luminescence;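 note: cells exposed to compound for 48 hours before ATP readout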
[6] = SU-DIPG-VI glioma cell viability, MIPE4.0 library, CellTiter-Glo luminescence, qHTS (AID 1347066; cut-off not given, nearly all actives have AC50 up to about 30 µM;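 note: cells exposed to compound for 48 hours before readout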); conditions: CellTiter-Glo ATP luminescence
[7] = JHH-DIPG-1 glioma cell viability, MIPE5.0 library, CellTiter-Glo luminescence, qHTS (AID 1347067); conditions: JHH-DIPG-1 glioma viability, CellTiter-Glo ATP luminescence;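 note: cells exposed to compound for 48 hours before readout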
[8] = growth inhibition of DIPG glioma cells, dose response, cell-based, SU-DIPG-XIII, MIPE4.0, CellTiter-Glo, qHTS (AID 1347061; cut-off not given, nearly all actives have AC50 up to about 37 µM;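 note: cells exposed to compound for 48 hours before readout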); conditions: SU-DIPG-XIII viability, CellTiter-Glo ATP luminescence
[9] = SU-DIPG-XXV glioma cell viability, MIPE5.0 library, qHTS (AID 1347068; cut-off not given, nearly all actives have IC50 up to about 30 µM;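 for IC50: cells exposed to compound for 48 hours before viability readout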)
[10] = sensitizers of A549 cells to miR-34 induction, primary screen, imaging, A549 dox-inducible miR-34, nuclei and caspase counts (AID 1347080;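 active = compounds whose cell count with miR-34 switched on is under 0.7 times the count with it off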); conditions: A549 miR-34 inducible, Hoechst nuclei count, 48 h
[11] = survival rescue of mitochondrial mutant cells in low glucose, primary screen, MELAS cybrids, Rieske KO mouse fibroblasts, CellTiter-Glo (AID 1508586;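 active = mean z-score across replicates of 1.96 or higher in either the MELAS or the Rieske mutant cell line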;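 note: z relative to plate mean and SD of compound and empty wells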)
[12] = modifiers of HSF1 nuclear foci, imaging, Selleck Cancer Library (AID 1347162; in the data active = plate-normalised HSF1 focus index below about 0.46); conditions: human cells, at 10 µM; SSMD: measured here: HSF1 foci SSMD mean; cell count: measured here: cell number; plate-normalised HSF1 focus index: stronger effect = lower value
[13] = ovarian cancer cell viability with rucaparib, profiling panel, oncology-focused library, rucaparib conditional (AID 1508598;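 active = normalized viability below 100% at a tested concentration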); conditions: patient-derived ovarian cancer cells, CellTiter-Glo viability, 144 h, stronger effect = lower value
[14] = stronger effect = lower value, cell number ratio, induced over uninduced
[15] = measured here: relative caspase fold change +Dox/-Dox
[16] = measured here: total cells with miR-34 induction, stronger effect = lower value
[17] = measured here: total cells without miR-34 induction
[18] = MELAS cybrid survival, CellTiter-Glo 48 h, stronger effect = higher value
[19] = Rieske KO mouse fibroblast survival, CellTiter-Glo 72 h

CCc1cnn2c(NCc3ccc[n+]([O-])c3)cc(N3CCCC[C@H]3CCO)nc12
active: AC50 [1] 0.0372 µM | AC50 [2] 0.0235 µM | AC50 [3] 0.0187 µM | AC50 [4] 0.0372 µM | AC50 [5] 0.0295 µM | AC50 [7] 0.0417 µM
inactive: outcome [6]

NC1=N[C@H]2[C@H](CS[C@H]2CCCCC(=O)O)N1
inactive: outcome [1] | outcome [2] | outcome [3] | outcome [4] | outcome [5] | outcome [6] | outcome [7]

Cc1nc(NC(=O)N2CCC[C@H]2C(N)=O)sc1-c1csc(C(C)(C)C)n1
active: AC50 [1] 11.8 µM | AC50 [2] 4.69 µM | AC50 [3] 2.96 µM | AC50 [4] 7.42 µM | AC50 [5] 4.68 µM | AC50 [6] 9.35 µM

CC(C)(C)c1nc2c3cc[nH]c(=O)c3c3cc(F)ccc3c2[nH]1
inactive: outcome [8]
active: AC50 [1] 16.6 µM | AC50 [5] 1.48 µM

CC1=C(C(=O)Nc2cc3cn[nH]c3cc2F)C(c2ccc(Cl)cc2F)N=C(c2ccnc(Cl)c2)N1 (stereo not given)
active: AC50 [1] 13.2 µM | AC50 [5] 5.9 µM | AC50 [7] 16.6 µM
inactive: outcome [8]

NS(=O)(=O)c1cccc2c1C(=O)c1cccc(O)c1C2=O
active: AC50 [1] 2.35 µM | AC50 [2] 1.18 µM | AC50 [3] 0.332 µM | AC50 [4] 1.18 µM | AC50 [5] 1.86 µM | AC50 [6] 0.526 µM | AC50 [7] 2.09 µM | IC50 [9] 9.34 µM

Cc1cc(CN2CCN(c3c(Br)cnc4nc(-c5ccc(N6CCN(C)CC6)cc5)[nH]c34)CC2)no1
3400: cell count [10, 16]
inactive: fold change [10, 14] 1.05 | z-score [11, 18] -0.545
3250: cell count [10, 17]
0.921: fold change [10, 15]
-0.677: z-score [11, 19]
active: AC50 [1] 1.66 µM | AC50 [2] 7.43 µM | AC50 [3] 5.26 µM | AC50 [4] 3.32 µM | AC50 [5] 1.05 µM | AC50 [6] 14.8 µM | AC50 [7] 2.63 µM | IC50 [9] 8.33 µM

CCCCOc1ccc(C(=O)Nc2ccc(F)cc2F)cc1
0.917: fold change [10, 15]
inactive: outcome [1] | outcome [2] | outcome [3] | outcome [4] | outcome [5] | outcome [6] | outcome [7] | outcome [9] | fold change [10, 14] 0.889 | z-score [11, 18] -0.373
10200: cell count [10, 17]
0.589: z-score [11, 19]
9070: cell count [10, 16]

CC(C)n1c(/C=C/[C@H](O)C[C@H](O)CC(=O)O)c(-c2ccc(F)cc2)c2ccccc21
0.873: fold change [10, 15]
1670: cell count [10, 16]
inactive: outcome [8] | outcome [6] | outcome [9] | fold change [10, 14] 1.07 | z-score [11, 18] -2.58
0.0762: z-score [11, 19]
1560: cell count [10, 17]
active: AC50 [1] 8.33 µM

Cc1cc(SCc2sc(-c3ccc(C(F)(F)F)cc3)nc2C)ccc1OCC(=O)O
inactive: outcome [1] | outcome [2] | outcome [3] | outcome [4] | outcome [5] | outcome [6] | outcome [7] | outcome [9]

O=C1CCCC(=O)C1C(=O)c1ccc(C(F)(F)F)cc1[N+](=O)[O-]
inactive: outcome [1] | outcome [2] | outcome [3] | outcome [4] | outcome [5] | outcome [6] | outcome [7] | outcome [9]

CC1(C)Cc2c(sc(NC(=S)NC(=O)c3ccccc3)c2C(=O)O)CO1
inactive: outcome [1] | outcome [2] | outcome [3] | outcome [4] | outcome [5] | outcome [6] | outcome [7] | outcome [9]

O=C(O)[C@H](CC(=O)N1C[C@H]2CCCC[C@H]2C1)Cc1ccccc1
inactive: outcome [1] | outcome [2] | outcome [3] | outcome [4] | outcome [5] | outcome [6] | outcome [7] | outcome [9]

C=C[C@H]1CN2CCC1C[C@@H]2C(O)c1ccnc2ccc(OC)cc12 (stereo not given in full)
inactive: outcome [1] | outcome [2] | outcome [3] | outcome [4] | outcome [5] | outcome [6] | outcome [7] | outcome [9] | fold change [10, 14] 0.966
5680: cell count [10, 16]
5880: cell count [10, 17]
0.977: fold change [10, 15]

CSc1cccc(Nc2ncc3cc(-c4c(Cl)cccc4Cl)c(=O)n(C)c3n2)c1
inactive: outcome [8]
active: AC50 [1] 1.48 µM | AC50 [5] 1.05 µM | AC50 [7] 1.18 µM

CC[C@H](C)n1cc(C)c2c(C(=O)NCc3c(C)cc(C)[nH]c3=O)cc(-c3ccc(N4CCNCC4)nc3)cc21
active: AC50 [8] 14.8 µM | AC50 [6] 23.5 µM | IC50 [9] 20.9 µM
inactive: outcome [1]

CC1(COc2ccc3c(c2)ncn3-c2ccc3cccc(N4CCC(N)CC4)c3n2)COC1
1330: cell count [10, 16]
1.21: fold change [10, 15]
7140: cell count [12]
inactive: fold change [10, 14] 0.944 | plate-normalised HSF1 focus index [12] 0.92 | z-score [11, 18] 0.899 | viability ([13]; at 0.000305 µM, OCI-C5x cells, with rucaparib 10 µM, 100% = cells with rucaparib alone) 110% | viability ([13]; at 0.000305 µM, OCI-C5x cells, without rucaparib) 122% | viability ([13]; at 0.000305 µM, OCI-P5x cells, with rucaparib 20 µM, 100% = cells with rucaparib alone) 122% | viability ([13]; at 0.000305 µM, OCI-P5x cells, without rucaparib) 113% | viability ([13]; at 0.00122 µM, OCI-C5x cells, with rucaparib 10 µM, 100% = cells with rucaparib alone) 115% | viability ([13]; at 0.00122 µM, OCI-C5x cells, without rucaparib) 125% | viability ([13]; at 0.00122 µM, OCI-P5x cells, with rucaparib 20 µM, 100% = cells with rucaparib alone) 119% | viability ([13]; at 0.00122 µM, OCI-P5x cells, without rucaparib) 120% | viability ([13]; at 0.00488 µM, OCI-C5x cells, with rucaparib 10 µM, 100% = cells with rucaparib alone) 111% | viability ([13]; at 0.00488 µM, OCI-C5x cells, without rucaparib) 121% | viability ([13]; at 0.00488 µM, OCI-P5x cells, with rucaparib 20 µM, 100% = cells with rucaparib alone) 120% | viability ([13]; at 0.00488 µM, OCI-P5x cells, without rucaparib) 117% | viability ([13]; at 0.0195 µM, OCI-C5x cells, with rucaparib 10 µM, 100% = cells with rucaparib alone) 115%
-2.3: SSMD [12]
active: AC50 [1] 9.34 µM | AC50 [2] 0.332 µM | AC50 [3] 1.18 µM | AC50 [4] 10.5 µM | AC50 [5] 8.33 µM | AC50 [6] 23.5 µM | AC50 [7] 13.2 µM | IC50 [9] 26.3 µM
-3.35: z-score [11, 19]
1400: cell count [10, 17]

Reference: PubChem BioAssay
